Test results: PubChem BioAssay (EPA / NIEHS)
Several values for one entry are separate records, joined by “and”; a condition that tells them apart may be missing. Equal values may be shown once. The source holds several records for some structures; these can differ, active in one and inactive in another. Activity calls are given as the source filed them. How the source made its calls: active means hit-call score of the fitted dose curve at least 0.9, where 1 is the maximum; inactive means score below 0.9.

What follows are molecules tested on E-selectin (Homo sapiens) (UniProt P16581) (assay: BSK_IMphg_ESelectin: BioMAP Diversity Plus: IMphg Assay for Eselectin Biomarker Activity (AID 2284291)). Details: primary human endothelial cells with macrophages.
Sequence of E-selectin (Homo sapiens) (P16581 whole entry, looked up): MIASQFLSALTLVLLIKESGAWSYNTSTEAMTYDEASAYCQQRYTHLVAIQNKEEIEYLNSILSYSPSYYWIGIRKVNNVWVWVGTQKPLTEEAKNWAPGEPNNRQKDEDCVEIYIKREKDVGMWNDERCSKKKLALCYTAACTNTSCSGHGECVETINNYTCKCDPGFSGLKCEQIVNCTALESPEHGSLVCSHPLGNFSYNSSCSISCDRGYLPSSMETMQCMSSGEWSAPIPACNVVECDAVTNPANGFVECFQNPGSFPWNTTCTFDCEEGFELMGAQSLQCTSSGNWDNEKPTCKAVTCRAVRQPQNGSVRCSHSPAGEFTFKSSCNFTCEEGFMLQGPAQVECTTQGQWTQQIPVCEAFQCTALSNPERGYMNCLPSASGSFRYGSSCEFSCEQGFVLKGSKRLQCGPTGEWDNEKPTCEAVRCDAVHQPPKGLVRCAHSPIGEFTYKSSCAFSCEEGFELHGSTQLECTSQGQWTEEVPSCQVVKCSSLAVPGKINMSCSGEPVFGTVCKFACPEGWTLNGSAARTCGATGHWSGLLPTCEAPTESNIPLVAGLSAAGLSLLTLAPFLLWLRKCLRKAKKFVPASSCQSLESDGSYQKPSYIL
Protocol: BSK_IMphg is a cell-based, multiplexed-readout assay that uses venular endothelial cells and macrophages, a human vascular primary cell, with measurements taken at 24 hours after chemical dosing in a microplate: 96-well plate.BSK_IMphg_ESelectin is an assay component measured in the BSK_IMphg assay. It measures E-selectin antibody related to regulation of gene expression using ELISA technology.Data from the assay component BSK_IMphg_ESelectin was analyzed at the endpoint, BSK_IMphg_ESelectin, in the positive analysis fitting direction relative to DMSO as the negative control and baseline of activity. Using a type of binding reporter, gain or loss-of-signal activity can be used to understand protein changes. To generalize the intended target to other relatable targets, this assay endpoint is annotated to the 'cell adhesion molecules' intended target family, where the subfamily is 'selectins'.
The levels of cell surface (or secreted, indicated by the prefix "s") biomarker endpoints were measured by ELISA. Overt cytotoxicity to cells in confluent adherent cultures (all systems other than the BT system) was assessed by measuring total protein levels using sulforhodamine B (SRB) staining in parallel cultures at the time of biomarker measurements, indicated as SRB endpoints. For proliferation assays for adherent cell types, individual cell types are cultured at sub-confluence and relative cell numbers quantified by SRB staining at time points optimized for each system (48 h: 3C and CASM3C systems; 72 h: BT and HDF3CGF systems; 96 h: SAg system). SRB was performed by staining cells with 0.1% SRB after fixation with 10% TCA and reading wells at 560 nm.Viability and proliferation of PBMC (T cells) was quantified by Alamar Blue reduction for the SAg and BT systems. For PBMC viability (referred to as PBMC Cytotoxicity within the assay endpoint names), cells were plated (75,000/well in a 96-well plate) and then chemical samples added for 1 h before addition of activators, SEB and TSST-1 (20 ng/mL final concentration each). Cells were incubated for 90 h. Then, Alamar Blue (20 uL/well) (Invitrogen, Cat DAL1100) was added for 6 h, and the plates were read with a fluorescence microplate reader at 546/580 nm (excitation/emission). For PBMC proliferation, cells were plated and activated as above but incubated for only 16 h prior to addition of Alamar Blue. Plates were read after 6 h.
For `FC(F)(F)C(F)(F)C(F)(F)CI`, the outcome was “inactive”. `NC(=O)C(F)(F)C(F)(F)C(F)(F)C(F)(F)F` was tested, and the outcome was “inactive”. `OCC(F)(F)C(F)(F)C(F)(F)C(F)(F)C(F)(F)C(F)F` was tested, and the outcome was “inactive”. For `OCCCC(F)(F)C(F)(F)C(F)(F)C(F)(F)C(F)(F)C(F)(F)C(F)(F)F`, the outcome was “inactive” and the AC50 was 45.4 µM (active). `O=C(CC(=O)C(F)(F)C(F)(F)F)C(F)(F)F` was tested, and the outcome was “inactive”. `O=C(O)C(F)(F)C(F)(F)C(F)(F)C(F)(F)C(F)(F)C(F)(F)C(F)(F)C(F)(F)C(F)(F)C(F)(F)C(F)(F)C(F)(F)C(F)(F)F` was tested, and the outcome was “inactive”. With `C=CC(F)(F)C(F)(F)C(F)(F)C(F)(F)C(F)(F)C(F)(F)C(F)(F)C(F)(F)F` the outcome was “inactive”. For `FC(F)(F)C(F)(F)C(F)(F)C(F)(F)C(F)(F)C(F)(F)C(F)(F)I`, the outcome was “inactive”. `FC(F)(F)C(F)(F)C(F)(F)C(F)(F)C(F)(F)C(F)(F)CC1CO1` (stereo unspecified) was tested, and the outcome was “inactive”. With `C=C(C)C(=O)OCC(F)(F)C(F)(F)C(F)(F)C(F)(F)C(F)(F)C(F)(F)C(F)(F)F` the outcome was “inactive”. With `O=S(=O)(OCC(F)F)C(F)(F)F` the outcome was “inactive”. With `FC(F)(F)C(F)(F)C(F)(F)C(F)(F)C(F)(F)C(F)(F)C(F)(F)Br` the outcome was “inactive”. In the case of `C=CC(=O)OCC(F)(F)C(F)(F)C(F)(F)C(F)(F)C(F)(F)C(F)(F)C(F)(F)F`, the outcome is reported as “inactive”. With `CC(C)(C)C(=O)CC(=O)C(F)(F)C(F)(F)C(F)(F)F` the outcome was “inactive”. `FC(F)(F)C(F)(F)C(F)(F)C(F)(F)C(F)(F)C(F)(F)C(F)(F)C(F)(F)F` was tested, and the outcome was “inactive”. With `O=C(O)C(F)(OC(F)(F)C(F)(OC(F)(F)C(F)(F)C(F)(F)F)C(F)(F)F)C(F)(F)F` (stereo unspecified) the outcome was “inactive”. For `C=CC(=O)OCC(F)(F)C(F)(F)C(F)(F)C(F)(F)COC(=O)C=C`, the AC50 was 25.1 µM (active) and 31.3 µM (active). For `O=C(O)C(F)(F)C(F)(F)OC(F)(F)F`, the outcome was “inactive”. With `O=C(O)C(F)(F)C(F)(F)C(F)(F)C(F)(F)C(F)(F)C(F)(F)C(F)(F)C(F)(F)C(F)(F)C(F)(F)C(F)(F)C(F)(F)F` the outcome was “inactive”. For `FC(F)(F)C(F)(F)C(F)(F)C(F)(F)C(F)(F)C(F)(F)C(F)(F)C(F)(F)CCS`, the outcome was “inactive”. With `O=C(Cl)C(F)(F)C(F)(F)C(F)(F)C(F)(F)C(F)(F)C(F)(F)C(F)(F)C(F)(F)F` the AC50 was 40.2 µM (active) and the outcome was “inactive”. For `FC1CC(F)(F)C(F)(F)C1(F)F` (stereo unspecified), the outcome was “inactive”. In the case of `O=C(O)C=C(C(F)(F)F)C(F)(F)F`, the AC50 is reported as 20.2 µM (active) and 18 µM (active). With `OCC(F)(F)C(F)(F)C(F)(F)C(F)F` the outcome was “inactive”. `O=C(O)C(F)(F)C(F)(F)F` was tested, and the outcome was “inactive”. In the case of `FC(F)(I)C(F)(F)C(F)(F)C(F)(F)I`, the outcome is reported as “inactive”. `C=C(C)C(=O)OCCC(F)(F)C(F)(F)C(F)(F)C(F)(F)C(F)(C(F)(F)F)C(F)(F)F` was tested, and the outcome was “inactive”. For `O=C(O)C(F)(F)C(F)(F)C(F)(F)C(F)(F)C(F)(F)C(F)(F)C(F)(F)C(F)(F)C(F)(F)C(F)F`, the outcome was “inactive”. With `CCCCCCCCC(F)(F)C(F)(F)C(F)(F)C(F)(F)C(F)(F)C(F)(F)F` the outcome was “inactive”. `FC(F)(F)C(F)(F)C(F)(F)N(C(F)(F)C(F)(F)C(F)(F)F)C(F)(F)C(F)(F)C(F)(F)F` was tested, and the outcome was “inactive”. With `C=CC(F)(F)C(F)(F)C(F)(F)C(F)(F)C(F)(F)C(F)(F)C(F)(F)C(F)(F)C=C` the outcome was “inactive”. With `O=C(O)C(F)(F)C(F)(F)C(F)(F)F` the outcome was “inactive”. `O=C(O)C(F)(F)C(F)(F)C(F)(F)C(F)(F)F` was tested, and the outcome was “inactive”. `O=C(O)C(F)(F)C(F)(F)C(F)(F)C(F)(F)C(F)(F)C(F)(F)C(F)(F)C(F)(F)Cl` was tested, and the outcome was “inactive”. For `N=C(N)C(F)(F)C(F)(F)C(F)(F)C(F)(F)C(F)(F)C(F)(F)C(F)(F)F`, the outcome was “inactive”. In the case of `FC(F)(F)C(F)(F)C(F)(F)C(F)(F)C(F)(F)CCI`, the outcome is reported as “inactive”. With `OCC(F)(F)C(F)(F)C(F)(F)C(F)(F)C(F)(F)C(F)(F)F` the outcome was “inactive”. In the case of `O=P(O)(O)OCCC(F)(F)C(F)(F)C(F)(F)C(F)(F)C(F)(F)C(F)(F)F`, the outcome is reported as “inactive” and the AC50 is reported as 5.46 µM (active).
